Records with an inconclusive call do not appear. A number with no mark means an inactive call. Active and inactive are the calls of the source. Calls come from the whole dose curve; as a rule, active = well fitted inhibition curve with a large enough effect; inconclusive = small, poorly fitted or top-dose-only effect; inactive = flat fitted curve, though single readings scatter.
tested on: CP269; assay: qHTS profiling for inhibitors of Plasmodium falciparum proliferation (AID 504749); note: nearly all actives have a fitted effect of over 60% in size;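 for activity, negative = inhibition: 0% = DMSO vehicle and full inhibition = artemisinin control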; details: P. falciparum in erythrocytes, SYBR Green DNA, 72 h; series mostly up to 28.7 µM; activity, negative = inhibition: at the top concentration
How it was run: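 In a 72 h erythrocytic culture (37 C, humidified, 5% CO2) at 2.5% hematocrit and 0.3% starting parasitemia, compounds were tested; SYBR Green I in detergent lysis buffer stained parasite DNA overnight.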
Potency is the fitted concentration of half-maximal effect.

Compound | activity, negative = inhibition | Potency
CCCCCCCC/C=C\CCCCCCCC(=O)O | -0.712% | 
COC(F)(F)C(Cl)Cl | 2.65% | 
Nc1ncnc2c1ncn2[C@@H]1O[C@H](COP(=O)(O)OP(=O)(O)OP(=O)(O)O)[C@@H](O)[C@H]1O | 1.39% | 
Nc1c(N=Nc2ccc(-c3ccc(N=Nc4cc(S(=O)(=O)O)c5ccccc5c4N)cc3)cc2)cc(S(=O)(=O)O)c2ccccc12 | -6.67% | 
C#CCOc1ccc2c(C)cc(=O)oc2c1 | 1.42% | 
CC(O)CO (stereo not given) | 1.24% | 
COc1ccc2c3c1O[C@H]1C[C@@H](O)C=C[C@@]31CCN(C)C2 | -1.91% | 
O=S(=O)(O)O | 0.154% | 
CCCCCCCCCCCCCCCC(=O)OCC(COC(=O)CCCCCCCCCCCCCCC)OC(=O)CCCCCCCCCCCCCCC | 7.63% | 
O=C(O)CN(CCN(CC(=O)O)CC(=O)O)CC(=O)O | -10.2% | 
CCCCCCC(O)C/C=C/CCCCCCCC(=O)O (stereo not given) | 8.44% | 
C=CCSSSCC=C | -0.0174% | 
CCC(=O)NCCC1CCc2ccc3c(c21)CCO3 (stereo not given) | -0.905% | 
C[C@@H]1CCC2[C@@H](C)[C@@H](O)O[C@@H]3O[C@@]4(C)CC[C@@H]1[C@@]23OO4 (stereo not given in full) |  | 0.0048 µM (active)
CCCCC/C=C\C/C=C\CCCCCCCC(=O)O | -3.15% | 
CCCC(=O)O[C@]1(C(=O)CCl)[C@H](C)C[C@@H]2[C@H]3CCC4=CC(=O)C=C[C@]4(C)[C@@]3(F)C(=O)C[C@@]21C |  | 4.26 µM (active)
CCOc1ccc(N=Nc2ccc(N)cc2N)cc1 | -1.32% | 
NC(=O)c1ncn(C2OC(CO)C(O)C2O)n1 (stereo not given) | -6.78% | 
COCC(=O)Nc1cc(Sc2ccccc2)ccc1N=C(NC(=O)OC)NC(=O)OC | 1.16% | 
CC1=C(/C=C/C(C)=C/C=C/C(C)=C/C=C/C=C(C)/C=C/C=C(C)/C=C/C2=C(C)CCCC2(C)C)C(C)(C)CCC1 | 1.01% | 
Cc1ccccc1OCC(O)CNCCOc1ccc(C(N)=O)cc1 (stereo not given) | 1.07% | 
CCCCCCCC(=O)O | 9.59% | 
CC1=CCC(C(C)(C)O)CC1 (stereo not given) | -3.42% | 
CC(NNC(=O)c1ccccc1)c1ccccc1 (stereo not given) | -2.53% | 
CCOc1ccc2c(c1)C(C)=CC(C)(C)N2 | 4.26% | 
CO[C@H]1C[C@@H]2CC[C@@H](C)[C@@](O)(O2)C(=O)C(=O)N2CCCC[C@H]2C(=O)O[C@H]([C@H](C)C[C@@H]2CC[C@@H](OCCO)[C@H](OC)C2)CC(=O)[C@H](C)/C=C(\C)[C@@H](O)[C@@H](OC)C(=O)[C@H](C)C[C@H](C)/C=C/C=C/C=C/1C |  | 4.26 µM (active)
COC(=O)CCC(=O)CN | -2.05% | 
Cc1ccccc1 | 0.174% | 
CCCCC(C)(O)C/C=C/[C@H]1[C@H](O)CC(=O)[C@@H]1CCCCCCC(=O)OC (stereo not given in full) | -16.8% | 
O=C(O)c1cc(O)c2c(c1)[O][Bi][O]2 | -0.241% | 

Source: PubChem BioAssay (NCATS)
